# Bioassay records from PubChem BioAssay.
# EBI2 antag: EBI2 receptor antagonists, beta-arrestin recruitment, primary screen, cell-based, luminescence, 7a,25-OHC stimulation, uHTS | 7a,25-OHC stimulated | AID 651636, 2012 | G-protein coupled receptor 183 (Homo sapiens), P32249 | 360,000 tested, 0.81% active | inhibition, % at 5 µM; in the data active means inhibition above about 38%;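 further: enzyme fragment complementation signal reports receptor beta-arrestin coupling in cells; 0% = agonist plus DMSO wells and 100% = wells without agonist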
# Target sequence (P32249 whole entry, looked up, the tested form may be a part): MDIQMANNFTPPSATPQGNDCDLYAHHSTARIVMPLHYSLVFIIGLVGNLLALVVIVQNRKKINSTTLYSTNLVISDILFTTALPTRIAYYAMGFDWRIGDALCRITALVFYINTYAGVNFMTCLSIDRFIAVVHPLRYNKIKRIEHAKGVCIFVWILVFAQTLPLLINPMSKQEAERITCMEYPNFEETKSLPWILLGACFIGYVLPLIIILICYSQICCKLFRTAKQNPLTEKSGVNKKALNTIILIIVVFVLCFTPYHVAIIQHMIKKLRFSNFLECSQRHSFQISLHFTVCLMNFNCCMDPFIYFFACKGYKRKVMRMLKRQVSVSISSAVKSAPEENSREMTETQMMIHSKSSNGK
# TIM10 inh: growth inhibitors of isogenic TIM10 control yeast, primary screen, counter-screen for tim10-1 yeast inhibitor project, luminescence, uHTS; S. cerevisiae TIM10 strain growth, BacTiter-Glo luminescence, 24 h; inhibition, % at 10 µM; 330,000 tested, 1.4% active; AID 463195, 2010;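 active means inhibition of 40% or more at the single tested concentration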;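 further: wild-type TIM10 isogenic control strain grown at permissive 25 °C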
# tim10-1 inh: growth inhibitors of tim10-1 mutant yeast, primary screen, luminescence, uHTS; S. cerevisiae tim10-1 ts strain growth, BacTiter-Glo, 24 h; inhibition, % at 20 µM; 330,000 tested, 2.2% active; AID 463190, 2010;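 active means inhibition of at least 40%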;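 further: mutant grown at 25 °C; 0% = DMSO wells with yeast and 100% = wells holding no yeast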
# PfHsp90 set2: growth inhibition of PfHsp90-expressing yeast, primary screen, antimalarial PfHsp90 inhibitor project, S. cerevisiae, BacTiter-Glo luminescence, single point, set 2 | BacTiter-Glo ATP, 48 h; yeast lacking PDR1 and PDR3 efflux regulators | 310,000 tested, 0.32% active | inhibition, % at 9.4 µM;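 active means every replicate shows inhibition above about 80%, whatever the replicate mean, limit read from the data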;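 further: 0% = DMSO neutral controls and 100% = 20 µM radicicol positive controls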
# tim23-1 inh: growth inhibitors of tim23-1 mutant yeast, primary screen, luminescence, uHTS; S. cerevisiae tim23-1 growth, BacTiter-Glo luminescence, 24 h; inhibition, % at 20 µM; 330,000 tested, 1.3% active;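 active means growth inhibition of the mutant yeast at or above 50%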;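 further: temperature-sensitive mutant grown at 25 °C; plate controls were DMSO-treated mutant yeast for no effect and medium wells lacking yeast for full effect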
# SKKanGAS inh: S. pyogenes SKKanGAS growth inhibitors in kanamycin, primary screen, streptokinase expression inhibitor project, SKKanGAS strain, BacTiter-Glo luminescence; 6 h; inhibition, % at 7.5 µM; 300,000 tested, 1.3% active; AID 1662, 2009;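 active means mean replicate score, as percent of positive control median, at least 50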;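 further: strain carries kanamycin resistance gene driven by streptokinase promoter and grows in 40 µg/ml kanamycin; loss of luminescence reflects streptokinase promoter inhibition or plain growth inhibition; 0% = median of DMSO wells and 100% = positive control at its reference dose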
# tim10-1 conf: growth inhibitors of tim10-1 mutant yeast, confirmation, single concentration, luminescence, S. cerevisiae | inhibition, % at 20 µM | S. cerevisiae tim10-1 ts strain growth, BacTiter-Glo, 24 h | shares compounds with tim10-1 inh | 7,400 tested, 56% active;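 active means inhibition of yeast growth at or above a set limit in either of two repeat tests at 20 µM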;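 further: tim10-1 mutant grown at permissive 25 °C to find synthetic lethal compounds; 0% = DMSO yeast wells and 100% = medium wells without yeast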
# TIM10 conf: growth inhibitors of wild-type TIM10 yeast, confirmation, counter-screen for tim10-1 synthetic lethality project, single concentration, luminescence, S. cerevisiae; shares compounds with TIM10 inh; S. cerevisiae tim10 strain growth, BacTiter-Glo luminescence, 24 h; inhibition, % at 10 µM; 4,600 tested, 63% active; AID 463215, 2010;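 active means inhibition of yeast growth at or above a set limit in either of two replicates at 10 µM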;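 further: this counterscreen used the strain with wild-type TIM10; 0% = yeast with DMSO and 100% = medium wells lacking yeast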
# tim23-1 conf: tim23-1 mutant yeast growth inhibitors, confirmation, luminescence, single concentration. 4,400 tested, 83% active. inhibition, % at 20 µM. AID 463218, 2010. S. cerevisiae tim23-1 growth, BacTiter-Glo luminescence, 24 h. shares compounds with tim23-1 inh;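 active means inhibition above about 39% in either of two replicate wells at 20 µM, limit read from the data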;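 further: temperature-sensitive tim23-1 mutant grown at 25 °C; 0% = DMSO wells with yeast and 100% = medium wells without yeast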
# * = called active by the depositor; / = not tested or not shown. Shown are actives, neighbours in structure and some others; about 4.7% of the full set was active somewhere.
SMILES,EBI2 antag,TIM10 inh,tim10-1 inh,PfHsp90 set2,tim23-1 inh,SKKanGAS inh,tim10-1 conf,TIM10 conf,tim23-1 conf
Cc1ccc(C)c(-c2nc3ccc(N)cc3[nH]2)c1,11,21,-7,71,0,11,/,/,/
Cc1cc(=O)oc2c(C(=O)/C=C\c3cccs3)c(O)ccc12,-13,56*,54*,-70,73*,12,79*,64*,66*
CCOC(=O)C1=C(C)NC(=O)NC1c1c(O)ccc2ccccc12 (configuration not stated),5,-8,18,4,15,-2,/,/,/
COc1ccc2noc3c2c1C(=O)c1ccccc1-3,-21,39,61*,0,69*,5,71*,/,72*
CCOC(=O)C1CCN(C(=O)c2c(C)oc3c2C(=O)c2ccccc2C3=O)CC1,-30,33,48*,10,51*,15,34*,/,59*
COc1cccc(-c2csc(N3CCN(C(=S)Nc4cccc(Cl)c4)CC3)n2)c1,13,-2,5,-6,-6,26,/,/,/
COC(=O)Cc1c(C)[nH]n(-c2cc(Cl)cc(Cl)c2)c1=O,0,30,45*,-2,70*,22,37*,/,63*
COc1ccccc1C/C(N)=N/OC(=O)c1ccc(C)c([N+](=O)[O-])c1,5,86*,69*,-32,75*,0,43*,86*,42*
COC(=O)CC(N)c1ccc(Br)cc1 (configuration not stated),9,-7,7,-3,12,-12,/,/,/
COc1ccc(N2CCN(CCN3C(=O)c4ccccc4C3=O)CC2)cc1,11,-10,2,-1,1,8,/,/,/
CCC1CCCCN1C(=O)CN1C(=O)c2ccccc2S1(=O)=O (configuration not stated),-3,7,4,/,-9,1,/,/,/
Cc1cc(C)c2c(CN3CCN(Cc4ccccc4)CC3)cc(=O)oc2c1C,-2,29,18,-7,20,1,/,/,/
Cc1cccc(N2CCN(S(=O)(=O)c3ccc4c(c3)NC(=O)C(C)S4)CC2)c1C (configuration not stated),-3,10,50*,-52,55*,20,21,/,34
COc1ccccc1CN(Cc1nc2ccccc2c(=O)[nH]1)C(=O)Nc1ccc(C)cc1,-1,55*,43*,-11,59*,5,38*,40*,51*
Cc1ccc(NC(=O)c2cccc3cccnc23)cc1,17,31,42*,25,65*,0,41*,/,80*
CCOc1ccc(CN2CCC(C(=O)Nc3cccc(-c4ccn[nH]4)c3)CC2)cc1Cl,-7,-6,11,0,4,7,/,/,/
O=C(Nc1ccc(F)cc1)C1C(c2ccccc2)C1(Cl)Cl (configuration not stated),-10,41*,48*,-35,59*,1,39*,-10,40*
C/C(=N\NC(=S)NCc1ccccc1)c1ccc(Br)cc1,14,40,49*,-2,13,-4,24,32*,/
Cn1c(C(=O)N2CCN(c3ccccn3)CC2)cc2ccccc21,32,9,29,-2,20,-3,/,/,/
Cc1ccc(/C(N)=N/OC(=O)c2cccc(F)c2)cc1,7,76*,64*,27,70*,-9,48*,79*,40*
